Results reported in PubChem BioAssay (NCATS).
Records with an inconclusive call do not appear. Unless noted, calls follow the shape of the dose curve; as a rule, active = well fitted curve in either direction with a large enough effect (not every such curve was filed as active); inconclusive = small, poorly fitted or top-dose-only effect, or another doubt; inactive = flat fitted curve, though single readings scatter.

Columns and labels:
[1] = AP1 Signaling Pathway (AID 357); conditions: ME-180 AP-1-bla reporter, EGF-induced, beta-lactamase ratio, 5 h; at 17.2 µM (top of the series) unless noted; also: % is scaled to controls: 0 for no effect and ±100 for the full control effect
Procedure, shortened: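 AP-1-bla ME-180 cells with beta-lactamase reporter under AP-1 response element, stimulated with EC50 EGF; compounds titrated, 5 hours at 37 degrees Celsius. CCF4 read at 460/530 nm ratio; positive and negative modulators judged by AC50.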

[2] = Stat Signaling Pathway (AID 446); conditions: ME-180 (cervical carcinoma) SIE beta-lactamase reporter, IL-6 stimulated, 5 h; at 17.2 µM (top of the series) unless noted;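 also: ME-180 cervical cancer cells given 40 pM IL-6 alongside compound; SIE-controlled beta-lactamase reporter measured as 460/530 nm FRET emission ratio; % is scaled to controls: 0 for no effect and ±100 for the full control effect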
Procedure, shortened: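 Overnight-plated ME-180 cells bearing a STAT Inducible Element beta-lactamase reporter; 5 h co-exposure to compound and 40 pM IL-6; values normalized to 300 pM IL-6 and 125 nM JAK inhibitor controls.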

[3] = molecular target: Glucocorticoid receptor (Homo sapiens) (UniProt P04150); test: GR-GFP Redistribution (AID 450;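 active = compounds whose dose series gives a full or clear partial fitted curve of increased nuclear translocation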; also: potency is read from the fitted curve at half-maximal effect)
Chain of Glucocorticoid receptor (Homo sapiens) (P04150 whole entry, looked up): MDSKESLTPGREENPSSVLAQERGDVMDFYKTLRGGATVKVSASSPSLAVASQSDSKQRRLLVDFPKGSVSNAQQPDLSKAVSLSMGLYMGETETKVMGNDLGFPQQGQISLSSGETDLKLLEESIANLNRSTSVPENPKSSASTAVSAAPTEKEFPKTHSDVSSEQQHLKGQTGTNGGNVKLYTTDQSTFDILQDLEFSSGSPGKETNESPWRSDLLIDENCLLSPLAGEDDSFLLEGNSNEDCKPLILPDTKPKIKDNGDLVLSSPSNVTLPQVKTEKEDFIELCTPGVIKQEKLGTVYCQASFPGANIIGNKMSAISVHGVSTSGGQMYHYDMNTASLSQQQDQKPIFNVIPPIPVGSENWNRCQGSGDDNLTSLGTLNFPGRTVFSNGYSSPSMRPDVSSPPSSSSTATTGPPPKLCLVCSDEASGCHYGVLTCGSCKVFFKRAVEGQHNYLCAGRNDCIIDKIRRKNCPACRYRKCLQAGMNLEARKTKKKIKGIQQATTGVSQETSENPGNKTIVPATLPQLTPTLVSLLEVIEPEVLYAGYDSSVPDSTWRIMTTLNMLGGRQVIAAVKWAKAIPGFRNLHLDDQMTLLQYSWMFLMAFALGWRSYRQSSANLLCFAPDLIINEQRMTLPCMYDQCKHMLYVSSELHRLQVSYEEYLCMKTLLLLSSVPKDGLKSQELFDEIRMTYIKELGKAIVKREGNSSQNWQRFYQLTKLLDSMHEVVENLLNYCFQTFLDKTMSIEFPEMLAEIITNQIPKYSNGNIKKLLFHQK

C=C(C)CSc1nnc2n(C)c(=O)c3c4c(sc3n12)CCC4
inactive: activity change, negative = inhibition [1] -2.43% | activity, negative = inhibition [2] 2.61% | Potency [3] > 20.6 µM

CN(C)CCCN1C(=O)C(=O)/C(=C(/O)c2ccccc2)C1c1ccccn1 (stereo not given)
inactive: activity change, negative = inhibition [1] 7% | activity, negative = inhibition [2] 4.69% | Potency [3] > 20.6 µM

CCCOc1ccc(C(C)=O)cc1CSCCC#N
inactive: activity change, negative = inhibition [1] -12.7% | activity, negative = inhibition [2] 85.5% | Potency [3] > 20.6 µM

N#Cc1c(N2CCOCC2)nc(N2CCCCC2)c2c1CCN(C1CCCCC1)C2
inactive: activity change, negative = inhibition [1] -8.29% | activity, negative = inhibition [2] 4.09% | Potency [3] > 20.6 µM

CCOC(=O)COn1c(=O)c(-c2ccco2)[n+]([O-])c2ccccc21
inactive: activity change, negative = inhibition [1] -20.1% | activity, negative = inhibition [2] 12.3% | Potency [3] > 20.6 µM

CC1(C)Cc2nc3sc4c(N(CCO)CCO)ncnc4c3cc2CO1
inactive: activity change, negative = inhibition [1] 1.68% | activity, negative = inhibition [2] -5.3% | Potency [3] > 20.6 µM

COc1ccc(CN(C#N)c2nc(SC)nc(N(C)C)n2)cc1
inactive: activity change, negative = inhibition [1] -3.69% | activity, negative = inhibition [2] 2.92% | Potency [3] > 20.6 µM

COCCNC(=O)c1c(N)n(/N=C/c2cccs2)c2nc3ccccc3nc12
inactive: activity change, negative = inhibition [1] -0.395% | activity, negative = inhibition [2] 19.9% | Potency [3] > 20.6 µM

O=c1/c(=C\c2cccn2-c2ccccc2)sc2nc3ccccc3n12
inactive: activity change, negative = inhibition [1] 2.64% | activity, negative = inhibition [2] 14.8% | Potency [3] > 20.6 µM

CC(C)C(=O)N1CCN(c2nc(-c3ccccc3)c3c(c2C#N)CC(C)(C)OC3)CC1
inactive: activity change, negative = inhibition [1] -2.44% | activity, negative = inhibition [2] 9.79% | Potency [3] > 20.6 µM
